The values below come from PubChem BioAssay.

Each structure is given as a SMILES string. Activity calls are given as the source filed them.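 The calls were made as follows, unless noted: active = compound raises insulin release from rat beta cells at 5 mM glucose, no numeric limit stated; inactive = the rest.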

One experiment can be described thus: stimulators of insulin release from INS-1E, primary screen, cell-based, 5 mM glucose, NPC library (AID 1117329). Also: reference of the scale not given here. The following applies: rat INS-1E insulin secretion, at 10 µM, active compounds read high.
As for `CCCn1cnc2c1c(=O)n(CCCCC(C)=O)c(=O)n2C`, the insulin secretion stimulation was -1.25% (inactive).
For the compound `Cc1c(C)n(CCN(C)C)c2ccc(C(=O)OCCN(C)C)cc12`, the insulin secretion stimulation was 0.4% (inactive).
Still for that read-out and setting: to `O=C(O)C1(C(=O)O)CCC1.[NH2-].[NH2-].[Pt+2]` belongs -0.3% (inactive); to `N[C@@H](Cc1ccc(O)cc1)C(=O)O`, 3.9% (inactive).
The same measure, in the same setting: to `C[S+](CC[C@H](N)C(=O)O)C[C@H]1O[C@@H](n2cnc3c(N)ncnc32)[C@H](O)[C@H]1O` (some centres undefined) belongs 1.55% (inactive); to `CCCC(=O)O[C@]1(C(=O)CO)CC[C@H]2[C@@H]3CCC4=CC(=O)CC[C@]4(C)[C@H]3[C@@H](O)C[C@@]21C`, 1.4% (inactive); to `O=C(O)C(S)C(S)C(=O)O` (centres undefined), 1.3% (inactive).
On to `CC(C)=CCC[C@@](C)(O)[C@H]1CC=C(C)CC1`, for which the insulin secretion stimulation is 3.6% (inactive).
On the same count and under the same terms, with `C[C@]12CC[C@@H]3c4ccc(O)cc4CC[C@H]3[C@@H]1CC[C@@H]2OC(=O)CCC1CCCC1` the figure was 0.5% (inactive); with `CC(=O)N(c1onc(C)c1C)S(=O)(=O)c1ccc(N)cc1`, -0.8% (inactive).
For `C=CC(C)(O)CCC=C(C)CCC=C(C)C` (centres undefined), the insulin secretion stimulation is -0.2% (inactive).
Still for that read-out and setting: to `C#C[C@]1(OC(C)=O)CC[C@H]2[C@@H]3CCC4=C/C(=N/O)CC[C@@H]4[C@H]3CC[C@@]21CC` belongs -0.2% (inactive); to `CCCCN1CCCC1C(=O)Nc1c(C)cc(C)cc1C` (centres undefined), 0% (inactive); to `C[C@]12CCC(=O)C=C1CC[C@H]1[C@@H]3CC[C@](O)(C(=O)CO)[C@@]3(C)C[C@H](O)[C@@]12F`, 0.3% (inactive).
The same measure, in the same setting: to `c1ccc2ccccc2c1` belongs 6.8% (inactive).
With `Cc1c(-c2ccc(O)cc2)n(Cc2ccc(OCCN3CCCCCC3)cc2)c2ccc(O)cc12`, the insulin secretion stimulation is 4.3% (inactive).
Still for that read-out and setting: with `CC(=C(CCOC(=O)C(C)C)SSC(CCOC(=O)C(C)C)=C(C)N(C=O)Cc1cnc(C)nc1N)N(C=O)Cc1cnc(C)nc1N` the figure was 31.5% (active); with `Cc1cc(-c2ccc(N=Nc3c(S(=O)(=O)O)cc4cc(S(=O)(=O)O)cc(N)c4c3O)c(C)c2)ccc1N=Nc1c(S(=O)(=O)O)cc2cc(S(=O)(=O)O)cc(N)c2c1O`, 2.95% (inactive).
Same read-out and setting: with `CCOc1cc(NC(C)=O)ccc1C(=O)OC` the figure was 4.4% (inactive); with `O=[N+]([O-])c1cccc(S(=O)(=O)NCCNS(=O)(=O)c2cccc([N+](=O)[O-])c2)c1`, -0.55% (inactive).
On the same count and under the same terms, with `CC(C)Cn1cnc2c1c(=O)n(C)c(=O)n2C` the figure was 1.65% (inactive); with `CCCCC(=O)O[C@]1(C(=O)CO)CC[C@H]2[C@@H]3CCC4=CC(=O)CC[C@]4(C)[C@H]3[C@@H](O)C[C@@]21C`, 1.5% (inactive).
Turning to `CCCCC[C@@H](O)CC[C@H]1[C@@H]2Cc3cccc(OCC(=O)O)c3C[C@@H]2C[C@@H]1O`, the insulin secretion stimulation was -0.45% (inactive).
Consider `O=C(OCCO)c1ccccc1O`, for which the insulin secretion stimulation is 0.25% (inactive).
The same measure, in the same setting: to `C[C@@H]1CCC[C@H](C)N1` belongs -1.2% (inactive); to `Cc1cccc(C)c1NC(=O)CC12CCCN1CCC2`, 0.3% (inactive).
The same measure, in the same setting: to `CN(C)CCCO[C@@H]1[C@H]2OC(C)(C)O[C@H]2O[C@@H]1C(O)CO` (some centres undefined) belongs 0.9% (inactive).
On the same count and under the same terms, to `CCN(CC)C(=O)c1cccnc1` belongs 1.2% (inactive); to `O=C(O)c1cc(N=Nc2ccc(O)c(C(=O)O)c2)ccc1O`, 0.9% (inactive); to `CC(=O)Oc1ccc2c(c1)CC[C@@H]1[C@@H]2CC[C@]2(C)[C@@H](O)CC[C@@H]12`, 1.3% (inactive).
Consider `CCOc1ccccc1C(N)=O`, for which the insulin secretion stimulation is -1.8% (inactive).
`CCCCCCCCCCCCCCCCCC[N+](C)(C)CCC[Si](OC)(OC)OC`: the insulin secretion stimulation is -0.25% (inactive).
With `N[C@H]1C(O)O[C@H](CO)[C@@H](O)[C@@H]1O` (some centres undefined), the insulin secretion stimulation is 1.4% (inactive).
On the same count and under the same terms, to `CC(CC=O)CCCC(C)(C)O` (centres undefined) belongs 0.85% (inactive).
The same measure, in the same setting: with `C/C(=N\O)[C@@H](C)NCC(C)(C)CN[C@H](C)/C(C)=N/O` the figure was 1.9% (inactive); with `Cc1ccc2nc(N)[nH]c(=O)c2c1Sc1ccncc1`, 1.1% (inactive).
Still for that read-out and setting: to `CCOC(=O)[C@H](CCc1ccccc1)N[C@@H](C)C(=O)N1C(=O)N(C)C[C@H]1C(=O)O` belongs 0% (inactive); to `CN1C[C@@H]2C[C@H]1CN2c1cc2c(cc1F)c(=O)c(C(=O)O)cn2C1CC1`, 0.3% (inactive); to `CO[C@H]1O[C@@H]2O[C@@]3(C)CC[C@H]4[C@H](C)CC[C@@H]([C@@H]1C)[C@@]24OO3`, -0.85% (inactive).
Take `C[C@H](O)CN(C)C`: the insulin secretion stimulation was 0.35% (inactive).

A further experiment in a line: growth inhibition of GSK3B-pretreated HCT116 cells – cell-based, CellTiter-Glo, 0.2 to 20 µM (AID 1117336;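 active = compounds lowering colon cancer cell viability after pretreatment blocking the GSK3B kinase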). To be noted: HCT116 viability after GSK3B inhibitor, at 20 µM, active compounds read high. In general terms: ATP-based viability assays read luminescence as a measure of living cells.
`CCCn1cnc2c1c(=O)n(CCCCC(C)=O)c(=O)n2C`: the viability decrease was 14.1% (inactive).
Same read-out and setting: to `Cc1c(C)n(CCN(C)C)c2ccc(C(=O)OCCN(C)C)cc12` belongs 41.2% (inactive); to `O=C(O)C1(C(=O)O)CCC1.[NH2-].[NH2-].[Pt+2]`, 67.5% (active); to `N[C@@H](Cc1ccc(O)cc1)C(=O)O`, -7.6% (inactive).
Regarding `CCCC(=O)O[C@]1(C(=O)CO)CC[C@H]2[C@@H]3CCC4=CC(=O)CC[C@]4(C)[C@H]3[C@@H](O)C[C@@]21C`, the viability decrease was -45.5% (inactive).
The same measure, in the same setting: to `O=C(O)C(S)C(S)C(=O)O` (centres undefined) belongs -17% (inactive); to `CC(C)=CCC[C@@](C)(O)[C@H]1CC=C(C)CC1`, -34.3% (inactive); to `C[C@]12CC[C@@H]3c4ccc(O)cc4CC[C@H]3[C@@H]1CC[C@@H]2OC(=O)CCC1CCCC1`, -8.5% (inactive).
For the compound `CC(=O)N(c1onc(C)c1C)S(=O)(=O)c1ccc(N)cc1`, the viability decrease is -73.1% (inactive).
Turning to `C#C[C@]1(OC(C)=O)CC[C@H]2[C@@H]3CCC4=C/C(=N/O)CC[C@@H]4[C@H]3CC[C@@]21CC`, the viability decrease was 98.8% (active).
`C[C@]12CCC(=O)C=C1CC[C@H]1[C@@H]3CC[C@](O)(C(=O)CO)[C@@]3(C)C[C@H](O)[C@@]12F`: the viability decrease is -81.6% (inactive).
The same measure, in the same setting: to `c1ccc2ccccc2c1` belongs 13.1% (inactive); to `Cc1c(-c2ccc(O)cc2)n(Cc2ccc(OCCN3CCCCCC3)cc2)c2ccc(O)cc12`, 99.8% (active).
Still for that read-out and setting: with `CC(=C(CCOC(=O)C(C)C)SSC(CCOC(=O)C(C)C)=C(C)N(C=O)Cc1cnc(C)nc1N)N(C=O)Cc1cnc(C)nc1N` the figure was 20.6% (inactive); with `Cc1cc(-c2ccc(N=Nc3c(S(=O)(=O)O)cc4cc(S(=O)(=O)O)cc(N)c4c3O)c(C)c2)ccc1N=Nc1c(S(=O)(=O)O)cc2cc(S(=O)(=O)O)cc(N)c2c1O`, 35.2% (inactive).
As to `O=[N+]([O-])c1cccc(S(=O)(=O)NCCNS(=O)(=O)c2cccc([N+](=O)[O-])c2)c1`, the viability decrease is 38.9% (inactive).
As for `CC(C)Cn1cnc2c1c(=O)n(C)c(=O)n2C`, the viability decrease is 0% (inactive).
For `CCCCC(=O)O[C@]1(C(=O)CO)CC[C@H]2[C@@H]3CCC4=CC(=O)CC[C@]4(C)[C@H]3[C@@H](O)C[C@@]21C`, the viability decrease is -12.8% (inactive).
Still for that read-out and setting: to `C[C@@H]1CCC[C@H](C)N1` belongs -2.8% (inactive).
Still for that read-out and setting: to `CN(C)CCCO[C@@H]1[C@H]2OC(C)(C)O[C@H]2O[C@@H]1C(O)CO` (some centres undefined) belongs 24.4% (inactive); to `CCN(CC)C(=O)c1cccnc1`, 6.1% (inactive).
Still for that read-out and setting: to `O=C(O)c1cc(N=Nc2ccc(O)c(C(=O)O)c2)ccc1O` belongs 15.9% (inactive); to `CC(=O)Oc1ccc2c(c1)CC[C@@H]1[C@@H]2CC[C@]2(C)[C@@H](O)CC[C@@H]12`, 13.1% (inactive); to `CCOc1ccccc1C(N)=O`, -5.85% (inactive).
For `CCCCCCCCCCCCCCCCCC[N+](C)(C)CCC[Si](OC)(OC)OC`, the viability decrease was 14.4% (inactive).
Regarding `N[C@H]1C(O)O[C@H](CO)[C@@H](O)[C@@H]1O` (some centres undefined), the viability decrease is 7.5% (inactive).
In the case of `Cc1ccc2nc(N)[nH]c(=O)c2c1Sc1ccncc1`, the viability decrease was 94.2% (active).
For the compound `CN1C[C@@H]2C[C@H]1CN2c1cc2c(cc1F)c(=O)c(C(=O)O)cn2C1CC1`, the viability decrease is 10.6% (inactive).
As to `CO[C@H]1O[C@@H]2O[C@@]3(C)CC[C@H]4[C@H](C)CC[C@@H]([C@@H]1C)[C@@]24OO3`, the viability decrease is 33.2% (inactive).
